NPYLR7 ag – activates Aedes aegypti NPYLR7 receptor. HEK293T NPYLR7/Galpha15, GCaMP6s calcium fluorescence. activation, % at 10 µM. actives 0.15% (n = 270,000); in the data active = activation above about 40%;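 note: 0% = vehicle and 100% = reference agonist at the receptor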
hcGAS lum – human cGAS inhibition. Q8N884. recombinant h-cGAS, ATP depletion, Kinase-Glo luminescence. inhibition, % at 12.5 µM. actives 0.081% (n = 290,000). AID 1259398;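 note: 0% = vehicle reaction and 100% = reaction without DNA for no activity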
Target sequence (Q8N884 whole entry, looked up): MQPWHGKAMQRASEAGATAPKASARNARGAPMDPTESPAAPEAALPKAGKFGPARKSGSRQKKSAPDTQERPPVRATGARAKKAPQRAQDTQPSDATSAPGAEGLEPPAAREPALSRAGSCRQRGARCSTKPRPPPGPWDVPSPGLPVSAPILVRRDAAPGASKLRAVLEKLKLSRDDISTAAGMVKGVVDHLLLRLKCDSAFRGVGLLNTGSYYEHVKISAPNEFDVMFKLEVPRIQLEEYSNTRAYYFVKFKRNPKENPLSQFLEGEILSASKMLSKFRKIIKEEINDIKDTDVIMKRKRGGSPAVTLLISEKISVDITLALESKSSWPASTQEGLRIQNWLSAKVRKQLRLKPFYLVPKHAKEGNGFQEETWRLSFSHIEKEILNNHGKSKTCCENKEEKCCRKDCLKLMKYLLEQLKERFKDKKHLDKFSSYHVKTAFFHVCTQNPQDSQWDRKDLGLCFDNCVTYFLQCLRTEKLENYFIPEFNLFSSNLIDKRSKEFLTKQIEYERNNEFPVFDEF
mcGAS lum – inhibitors of mouse cGAS; Q8C6L5; recombinant cGAS, Kinase-Glo ATP depletion luminescence; inhibition, % at 12.5 µM; actives 0.15% (n = 160,000);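 note: 0% = negative control wells and 100% = reference inhibitor with no enzyme activity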
Active calls of the source: *; · = not tested or not shown; ! = not active in a repeat. Most compounds without a hit are left out; they make up all but 0.3% or so of the library. Cut-off read from the data, not from the text of the source, unless noted: active = inhibition above about 40%; inactive = the rest.

SMILES	NPYLR7 ag	hcGAS lum	mcGAS lum
O=C1/C(=C/c2ccc3c(c2)OCO3)Oc2c1ccc1c2CN(CC2CCCO2)CO1 (centres undefined)	83*	-6	-7
O=c1oc(C=Cc2ccco2)nc2sc3c(c12)CCCC3	-2	-8	·
COc1ccc(/C=C2\Oc3cc(OCC(N)=O)ccc3C2=O)cc1	3	-1	·
CCOC(=O)C1CCN(C(=O)c2cccc(CSc3nc(C(C)C)cc(N4CCOCC4)n3)c2)CC1	7	-7	-5
CCCc1nnc2c(C(=O)NCCC(c3ccccc3)c3ccccc3)cccn12	-5	-4	-2
COc1cccc(C(=O)c2c[nH]c3ncccc23)c1	-1	-5	·
O=C1/C(=C/c2csnn2)COc2c1ccc(Cl)c2Cl	-2	-7	·
Cc1c(C(=O)O)cnc2c([N+](=O)[O-])cnn12	-12	41*	15
COc1ccc(S(=O)(=O)c2cnc(SCC(=O)Nc3cccc(C)c3)[nH]c2=O)cc1Cl	-10	5	8
CCCCN(Cc1ccccc1)Cc1nc(-c2ccc(C(=O)OC)cc2)no1	11	-3	·
N#CC1C(=N)SC(=N)C(C#N)C1c1ccccc1F (centres undefined)	47*!	68*!	59*
COCC1CN(C2CCC2)CC12CCN(C(=O)C1(c3ccccc3)CC1)CC2 (centres undefined)	·	-18	-6
COC(=O)c1cc(-c2ccccc2)sc1NC(=O)CCCl	-4	-4	-4
COc1ccc(NC(=O)C2C=CCN2)cc1NC(=O)c1ccco1 (centres undefined)	64*	-6	-18
COc1ccc2c(c1)OC/C(=C\c1ccc(OC)c(O)c1)C2=O	·	-7	46*
COc1ccc(CC(=O)N2N=C(c3cccnc3)CC2(O)C(F)(F)F)cc1OC (centres undefined)	0	-16	-6
O=C(CN1Cc2ccc(N3CCOCC3)nc2C1=O)NCC1CCOCC1	-12	-4	-7
CN(CC1COc2ccccc2O1)C(=O)CN1C(=O)c2ccccc2S1(=O)=O (centres undefined)	2	-6	·
Cc1onc(-c2ccccc2)c1C(=O)N1CCOC2(CNCCOC2)C1 (centres undefined)	6	-5	-11
Nc1c2ccccc2nc2ccccc12	2	72*	·
O=c1oc2ccc3ccccc3c2cc1-c1nnc(-c2ccccc2)o1	-6	46*	-2
O=c1oc(/C=C/c2ccco2)nc2ccc(Br)cc12	-12	20	45*
CCn1nc(-c2cc(Br)cs2)nc2c(=O)n(C)c(=O)nc1-2	5	22	60*
C=CCc1cccc2cc(C(=O)N3CCN(C)CC3)c(=O)oc12	-2	-2	·
COc1cccc(N2C(=O)NC(=O)/C(=C/c3cn(C(C)=O)c4ccccc34)C2=O)c1	-2	3	3
SMILES	NPYLR7 ag	hcGAS lum	mcGAS lum
O=C1CCCCCN1CO	-6	83*	3
Cc1ccc(C(=O)Nc2ccc3c(c2)C(=O)c2ccccc2C3=O)cc1	-1	-8	·
CC(C)=CCc1c2c(c(O)c3c(=O)c(O)c(-c4ccccc4)oc13)C=CC(C)(C)O2	-4	0	-3
CN1CCN(n2c3c(c(SCc4ccc([N+](=O)[O-])cc4)nc2=O)CCCC3)CC1	-5	-5	-6
Cc1cc(Br)cc2c1=NC(=O)C=2c1sc(=S)[nH]c1O	-2	5	94*
N#Cc1cc(C(=O)c2cc(Cl)cc(Cl)c2O)cn(-c2nccs2)c1=O	135*	-1	·
COCCn1c(N/N=C\c2ccc(OC)cc2)nc2c1c(=O)[nH]c(=O)n2C	8	-6	-9
CCC1(c2ccc(C)cc2)NC(=O)N(CN2CCN(c3cnccn3)CC2)C1=O (centres undefined)	·	-12	·
CCn1nnc2c(NCc3ccccc3)ncnc21	15	-6	·
Cc1ccc(OCC2c3ccsc3CCN2C(=O)CN(C(=O)c2cccc(Cl)c2)C2CC2)c(C)c1 (centres undefined)	-3	-4	-5
Cc1ccsc1CN(Cc1ccc(F)cc1)C(=O)CN(CC1CCCO1)C(=O)Nc1cccc(C)c1C (centres undefined)	26	-2	-6
Oc1c(Br)cc(Br)cc1C=NC1CC1	9	53*	·
O=C(CCCOCCc1ccccc1)N1CCC(O)(C(F)(F)F)C1 (centres undefined)	4	-7	·
COc1cc(-c2ccccc2)c2ccccc2n1	0	-8	·
C=CCN1C(=O)C(=Cc2ccncc2)SC1=S	-3	-5	·
O=C(O)C1Nc2c(O)cccc2C2C=CCC12 (centres undefined)	2	20	6
Cn1c(C(C#N)=Cc2ccsc2)nc2ccccc21	-1	3	-1
COc1ccc(/C=C2\Oc3c(ccc4c3CN(CC3CCCO3)CO4)C2=O)cc1 (centres undefined)	64*	-1	-6
O=C1NCCN(C2CCCC2)C1CC(=O)N1CCN(C(=O)c2ccco2)CC1 (centres undefined)	1	-9	·
COC(=O)C1C(c2ccc(F)cc2)c2c([nH][nH]c2=O)CC1(C)O (centres undefined)	2	-10	-9
Cc1cc(C)nc(SCc2cc(=O)n3[nH]c(C)c(-c4ccccc4)c3n2)n1	-3	-11	·
CN1C(=S)N(CCCN2CCOCC2)C(=O)/C1=C\c1ccc2c(c1)OCO2	17	-6	-7
COc1cc(NC(=O)N2CC(=O)N3CCc4c(F)cccc4C3C2)cc(OC)c1OC (centres undefined)	43*	-7	-8
COc1ccc(OCC(=O)NCc2cc(-c3ccc4c(c3)OCO4)on2)cc1	3	-12	-8
O=C1/C(=C/c2cccc(Cl)c2)Oc2c1ccc(O)c2CN1CCN(CCO)CC1	50*	15	12
SMILES	NPYLR7 ag	hcGAS lum	mcGAS lum
COc1ccc(/C=C2\Oc3c(ccc4c3CN(CC3CCCO3)CO4)C2=O)cc1OC (centres undefined)	88*	-5	-6
N#CC(=Cc1ccc(OC(F)F)cc1)C(=O)O	0	-2	49*
O=C(c1cccs1)c1cccs1	-1	-9	·
CN1CCN(Cc2c(O)ccc3c2O/C(=C\c2cc4cc(Br)ccc4o2)C3=O)CC1	62*	-3	-5
O=c1c2ccc(-c3cccnc3)nc2[nH]n1-c1ccccc1	-2	-4	·
N#CC(C#N)=Cc1cn[nH]c1-c1cc2ccccc2o1	-1	19	46*
O=c1[nH]c(SCCO)nc2sc3c(c12)CCCC3	40*	-1	-6
COc1ccc(C(=O)Nc2ccc(-n3nc(OCc4ccc(F)cc4)nc3-c3ccco3)cc2)cc1	1	-3	-7
CS(=O)(=O)c1ccc(-c2cccc3c2OC(CNC(=O)c2cc[n+]([O-])cc2)C3)cc1 (centres undefined)	76*	-6	-10
